Bioassay records from PubChem.
Vaccinia Venus: vaccinia inhibition (Venus reporter); Vaccinia virus Venus reporter expression, fluorescence; 330,000 compounds, 0.46% hits; Potency, µM (doses to about 36.5 µM), for inactives: at the top dose activity change, negative = inhibition, most hits filed as inhibitors; calls by dose curve; tested in A549 cells; note: nearly all actives have a fitted effect of over 30% in size
FMDV inh: foot and mouth disease virus antiviral activity; Potency, µM (top dose mostly 57.9 µM), for inactives: at the top dose activity change, negative = inhibition, actives largely listed as inhibitors; 410,000 compounds, 1.2% hits; FMDV antiviral cell-based qHTS; AID 1159524; calls by dose curve; tested in HEK293T cells; note: read-out not given here; nearly all actives have a fitted effect of over 45% in size
Vaccinia mCherry: vaccinia inhibition (mCherry reporter); AID 720579; Vaccinia virus mCherry reporter infection, fluorescence; 310,000 compounds, 0.63% hits; Potency, µM (titrated, usually from 36.5 µM), for inactives: at the top dose activity change, negative = inhibition, hits mostly inhibitors; calls by dose curve; tested in A549 cells; note: nearly all actives have a fitted effect of over 35% in size
Lassa entry inh: Lassa virus entry inhibition; Lassa virus pseudotype entry inhibition, cell reporter; Potency, µM (highest dose often 37.9 µM), for inactives: top-dose activity change, negative = inhibition, hits mostly inhibitors; AID 540256; 300,000 compounds, 1.2% hits; calls by dose curve; tested in HEK293 cells; note: nearly all actives have a fitted effect of over 50% in size
Marburg entry inh: Marburg virus entry inhibition | Potency, µM (titrated, usually from 37.8 µM), for the others: at the top dose activity change, negative = inhibition, actives largely listed as inhibitors | 300,000 compounds, 1.8% hits | Marburg virus pseudotyped entry inhibition, cell reporter; calls by dose curve; tested in HEK293 cells
HCV inh: inhibitors of hepatitis C virus infection; Potency, µM (titrated, usually from 41.8 µM), inactives show at the highest dose activity change, negative = inhibition, actives largely listed as inhibitors; AID 651820; Huh7.5.1 HCVcc-Cre infection, luciferase reporter, 44 h; 340,000 compounds, 3.4% hits; active = well fitted inhibition curve with a large enough effect; inconclusive = small, poorly fitted or top-dose-only effect, or another doubt; inactive = no such curve, though single readings can be large or run the other way
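Infectious HCV cell culture screen: compound-treated cells (1,000/well, pre-plated 4 h) are infected with HCVcc-Cre at roughly 0.5 moi and grown 44 h. Infection is quantified by luciferase signal after 15 min substrate incubation at room temperature.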
* hit, by the source's call; i = inactive; ? = inconclusive; . = no result given; [ ] = remark or other dose. Most compounds without a hit are left out; they make up all but 5.3% or so of the library. % is set by controls: 0 for no effect and ±100 for the full control effect; potency is the fitted concentration of half-maximal effect.

SMILES | Vaccinia Venus | FMDV inh | Vaccinia mCherry | Lassa entry inh | Marburg entry inh | HCV inh
Cc1ccccc1CN1CCc2c(OCC(=O)N3CCCc4ccccc43)cccc2C1=O | ? | 40µM* | -22% | ? | ? | 13µM*
CCCCn1ccnc1C(=O)c1cc(S(=O)(=O)N2CCOCC2)ccc1C | . | -12% | . | -21% | ? | 11µM*
CSc1ccccc1C(=O)NCc1nc(-c2cccc(NC(=O)c3ccoc3C)c2)oc1C | -29% | 32µM* | ? | . | . | .
COc1ccc(-c2n(Cc3ccccc3)c3ccccc3[n+]2Cc2ccccc2)cc1 | . | ? | . | 8.2µM* | 5.8µM* | ?
OC(c1ccc2c(c1)CN(Cc1cccn1-c1cccnc1)CCO2)C1CCCCC1 (configuration not stated) | -14% | 2% | -27% | . | . | .
COc1cccc(-c2nc3ccccc3s2)c1O | -18% | -36% | -21% | ? | ? | ?
CCN(CC)Cc1cc(Nc2c3ccccc3nc3c4ccccc4n(C)c23)cc(CN(CC)CC)c1O | 11µM* | -18% | -21% | 11µM* | ? | ?
COc1ccc(-n2nnnc2S(=O)(=O)Cc2ccc(C(=O)O)cc2)cc1 | . | 28µM* | . | -10% | ? | -15%
Cc1ccc(S(=O)(=O)N2CCN(c3nc(-n4c(=O)[nH]c5ccccc54)nc4ccccc34)CC2)cc1 | -28% | . | -23% | . | . | .
CC(C)(C)c1ccc(/C=N/NC(=S)NCc2ccccc2)cc1 | -18% | -5% | -10% | 0.26µM* | 1% | -1%
Cc1conc1NC(c1cccs1)c1ccc2cccnc2c1O (configuration not stated) | . | . | . | . | 1% | .
C=C(C)COc1ccc(-c2nc(N)ncc2-c2ccc(OC)cc2)c(O)c1 | . | . | . | . | -3% | ?
O=C(Nc1ccccc1)c1cccn(Cc2ccccc2)c1=O | -9% | 3% | i | ? | ? | 10µM*
Cc1ccc(NC(=O)[C@@H](NC(=O)c2cccc(S(=O)(=O)N3CCOCC3)c2)C(C)C)cc1C | -7% | 61% | -10% | -11% | ? | 10µM*
CCOc1ccc(CCNC(=O)c2ccc(-n3c(C)cc4c3CCC(C)C4)cc2)cc1OCC (configuration not stated) | -22% | -21% | -7% | ? | . | .
Cc1nnc(N/N=C/c2cc([N+](=O)[O-])c(N3CCC(C)CC3)cc2N2CCC(C)CC2)n1N | . | ? | . | -5% | ? | 13µM*
COCCNc1oc(/C=C/c2ccc(F)cc2)nc1S(=O)(=O)c1ccccc1 | . | 21% | . | . | . | -4%
CC(=O)CC(=O)NC(=NC1CCCCC1)Nc1nc(C)cc(C)n1 | . | -11% | . | -6% | ? | 11µM*
CC1CCN(Cc2c(C(=O)N/N=C/c3cc(Br)ccc3O)nnn2-c2nonc2N)CC1 | ? | -7% | ? | ? | 2µM* | 3.5µM*
CCOC(=O)c1cccc(NC(=O)Nc2cc(OC)ccc2OC)c1 | ? | ? | -26% | 16µM* | ? | 16µM*
COc1ccc(-c2cc(C(C)=O)c(C)n2CCC(=O)NCc2ccccc2OC)cc1 | -7% | -11% | -8% | -24%[46.1 µM] | . | .
CCC[n+]1c(/C=C/c2c(OC)cc(OC)cc2OC)ccc2ccccc21 | 106% | . | 10µM* | . | . | .
COc1ccccc1N1CCN(C(=O)CCCn2c(=S)[nH]c3ccccc3c2=O)CC1 | ? | 25µM* | ? | . | . | .
Cc1nc(-c2ccc(C(=O)Nc3ccc(F)cc3)cc2)cs1 | -20% | -16% | i | ? | 6.3µM* | ?
Cc1ccc(NC(=O)OC(C)N2CCCCC2)cc1NC(=O)OC(C)N1CCCCC1 (configuration not stated) | -13% | -2% | -2% | ? | 5µM* | 25µM*
CN1CCN(C(=O)CCCN2C(=O)/C(=C/c3ccc(Cl)cc3)SC2=S)CC1 | . | -9% | . | . | . | ?
